Measured values taken from PubChem BioAssay (Tox21).
“And” between values parts separate entries of the source, which are not always exact repeats. Identical values can stand only once. Results filed as inconclusive are left out. Where a call stands in place of a potency, no number is given. Some compounds were tested as several samples or in several runs, with calls that do not always agree. The source made the active and inactive calls. Calls come from the whole dose curve; as a rule, active = well fitted cell-killing curve with a large enough effect in the repeat runs; inconclusive = weak or mixed curves, or effect the other way; inactive = no such curve, though single readings can be large or run the other way.

Assay: qHTS assay for identifying genotoxic compounds that show differential cytotoxicity against isogenic chicken DT40 cell lines with known DNA damage response pathways - wild type cell line (AID 743012); note: nearly all actives have a fitted effect of over 60% in size
Details: DT40 wild type chicken cells viability, CellTiter-Glo, 40 h; series mostly up to 68.4 µM
Summary of the method: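 First, wild type DT40 cells were plated at 300 per well and equilibrated about 0.5 h at 37 C/5% CO2. Next, compounds in DMSO were added and exposure lasted 40 h. Finally, CellTiter-Glo was added for 30 min at room temperature and luminescence recorded.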
Potency is the fitted concentration of half-maximal effect.

Compound | Potency
CC(C)(C)NC[C@H](O)COc1nsnc1N1CCOCC1 | inactive
Cc1ccc([N+](=O)[O-])cc1N | inactive
CC(C)=CCC/C(C)=C/C=O | inactive
O=C(NCC1CCCCN1)c1cc(OCC(F)(F)F)ccc1OCC(F)(F)F (stereo not given) | 29.8 µM (active) and inactive
CC1(C)[C@@H](O[C@H]2O[C@H](C(=O)O)[C@@H](O)[C@H](O)[C@H]2O[C@@H]2O[C@H](C(=O)O)[C@@H](O)[C@H](O)[C@H]2O)CC[C@]2(C)[C@H]3C(=O)C=C4[C@@H]5C[C@@](C)(C(=O)O)CC[C@]5(C)CC[C@@]4(C)[C@]3(C)CC[C@@H]12 | inactive
C1CCCNCC1 | inactive
COc1c2ccoc2cc2oc(=O)ccc12 | inactive
CC(=O)Nc1ccc(CC(=O)O)cc1 | inactive
CCCCCCC(=O)O | inactive
CC(=O)OC(C)(C)C1CC=C(C)CC1 (stereo not given) | inactive
Cc1ccccc1C=O | inactive
NC(=O)NC(N)=O | inactive
Cc1cc(CC(=O)O)n(C)c1C(=O)c1ccc(Cl)cc1 | inactive
C[Si](C)(C)N[Si](C)(C)C | inactive
COc1ccc2cc3[n+](cc2c1OC)CCc1cc2c(cc1-3)OCO2 | 2.37 µM (active) and 4.36 µM (active)
Nc1nc(N)c2nc(-c3ccccc3)c(N)nc2n1 | 11.9 µM (active) and 12.3 µM (active) and 4.86 µM (active)
Clc1cccc(Cl)c1NC1=NCCN1 | inactive
O=C(O)C1=NN(c2ccc(S(=O)(=O)O)cc2)C(=O)C1 | inactive
N[C@@H](Cc1cc(I)c(Oc2ccc(O)c(I)c2)c(I)c1)C(=O)O | 29.8 µM (active) and inactive

Compound | Potency
C=C(CC(=O)O)C(=O)O | inactive
Cc1ccccc1Cl | inactive
CCCCCCCCCCCCCC(=O)O | inactive
O=C1CCCCCCCCCCC1 | inactive
COCN(COC)c1nc(N(COC)COC)nc(N(COC)COC)n1 | inactive
Cc1nnc(NS(=O)(=O)c2ccc(N)cc2)s1 | inactive
C[n+]1ccn(CCO)c1 | inactive
NC(N)=S | inactive
CCCCCCCCC(=O)O | inactive
OC1CCCCC1 | inactive
Cc1ccc(C(C)C)cc1 | inactive
CCn1cc(C(=O)O)c(=O)c2cc3c(cc21)OCO3 | inactive
CC(=O)CC(=O)N(C)C | inactive
CCCCC(CC)COC(=O)c1ccc(C(=O)OCC(CC)CCCC)cc1 (stereo not given) | inactive
Cc1cc(C)c(O)c(C)c1 | inactive
CC(C)c1ccc(C(C)C)cc1 | inactive
Oc1ccc(Cc2ccccc2O)cc1 | inactive
OCC(O)CS (stereo not given) | inactive
Cc1ccncc1 | inactive

Assay: qHTS assay for identifying genotoxic compounds that show differential cytotoxicity against isogenic chicken DT40 cell lines with known DNA damage response pathways - Rev3 mutant cell line (AID 743014); note: nearly all actives have a fitted effect of over 55% in size
Details: chicken DT40 Rev3-/- viability, CellTiter-Glo, 40 h; series mostly up to 68.4 µM

Compound | Potency
CC(C)(C)NC[C@H](O)COc1nsnc1N1CCOCC1 | inactive
Cc1ccc([N+](=O)[O-])cc1N | inactive
CC(C)=CCC/C(C)=C/C=O | inactive
CC1(C)[C@@H](O[C@H]2O[C@H](C(=O)O)[C@@H](O)[C@H](O)[C@H]2O[C@@H]2O[C@H](C(=O)O)[C@@H](O)[C@H](O)[C@H]2O)CC[C@]2(C)[C@H]3C(=O)C=C4[C@@H]5C[C@@](C)(C(=O)O)CC[C@]5(C)CC[C@@]4(C)[C@]3(C)CC[C@@H]12 | inactive
C1CCCNCC1 | inactive
COc1c2ccoc2cc2oc(=O)ccc12 | inactive
CC(=O)Nc1ccc(CC(=O)O)cc1 | inactive
CCCCCCC(=O)O | inactive
CC(=O)OC(C)(C)C1CC=C(C)CC1 (stereo not given) | inactive
Cc1ccccc1C=O | inactive
NC(=O)NC(N)=O | inactive
Cc1cc(CC(=O)O)n(C)c1C(=O)c1ccc(Cl)cc1 | inactive
C[Si](C)(C)N[Si](C)(C)C | inactive
COc1ccc2cc3[n+](cc2c1OC)CCc1cc2c(cc1-3)OCO2 | 3.35 µM (active) and 3.09 µM (active)
Nc1nc(N)c2nc(-c3ccccc3)c(N)nc2n1 | 9.44 µM (active) and 3.9 µM (active) and 6.11 µM (active)
Clc1cccc(Cl)c1NC1=NCCN1 | inactive and 61.1 µM (active)
O=C(O)C1=NN(c2ccc(S(=O)(=O)O)cc2)C(=O)C1 | inactive
N[C@@H](Cc1cc(I)c(Oc2ccc(O)c(I)c2)c(I)c1)C(=O)O | 23.7 µM (active) and inactive
C=C(CC(=O)O)C(=O)O | inactive

Compound | Potency
Cc1ccccc1Cl | inactive
CCCCCCCCCCCCCC(=O)O | inactive
O=C1CCCCCCCCCCC1 | inactive
COCN(COC)c1nc(N(COC)COC)nc(N(COC)COC)n1 | inactive
Cc1nnc(NS(=O)(=O)c2ccc(N)cc2)s1 | inactive
C[n+]1ccn(CCO)c1 | inactive
NC(N)=S | inactive
CCCCCCCCC(=O)O | inactive
OC1CCCCC1 | inactive
Cc1ccc(C(C)C)cc1 | inactive
CCn1cc(C(=O)O)c(=O)c2cc3c(cc21)OCO3 | inactive
CC(=O)CC(=O)N(C)C | inactive
CCCCC(CC)COC(=O)c1ccc(C(=O)OCC(CC)CCCC)cc1 (stereo not given) | inactive
Cc1cc(C)c(O)c(C)c1 | inactive
CC(C)c1ccc(C(C)C)cc1 | inactive
Oc1ccc(Cc2ccccc2O)cc1 | inactive
OCC(O)CS (stereo not given) | inactive
Cc1ccncc1 | inactive
